The nature of assay [1]: qHTS assay to identify small molecule agonists of the hypoxia (HIF-1) signaling pathway - cell viability counter screen (AID 1224844; calls by dose curve; further: nearly all actives have a fitted effect of over 50% in size; further: potency means the concentration at half of the fitted maximal effect). In a few lines:
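HRE-bla ME-180 cells in medium with 0.5% dialyzed FBS were preincubated 5 hrs at 37C, exposed to compounds for 17 hrs, then viability was read as CellTiter-Glo luminescence after 30 min at room temperature, in the reporter wells.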
In general terms: In qHTS, concentration-response curves come from the screen itself.

A short description of assay [2]: qHTS assay to identify small molecule agonists of H2AX (AID 1224845; active means well fitted activation curve with a large enough effect in the signal ratio in the repeat runs, not every such curve was filed as active; the % refers to the signal ratio; further: potency means the concentration at half of the fitted maximal effect). The method in brief:
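Phospho-H2AX Ser139 measured by HTRF (ex 320 nm; em 665 and 620 nm) after 24 hr antibody incubation. Compounds, 15 concentrations, 0.76% DMSO, were applied to CHO-K1 cells for 3hr at 37C before lysis.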

Assay [3] is described as follows: qHTS assay to identify small molecule agonists of H2AX - cell viability counter screen (AID 1224847; calls by dose curve; further: nearly all actives have a fitted effect of over 30% in size; further: potency means the concentration at half of the fitted maximal effect). The method in brief: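 Viability of CHO-K1 (wild type) cells after 3 hr compound exposure was measured by CellTiter-Glo luminescence.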
A short description of assay [4]: qHTS assay to identify small molecule antagonists of the estrogen related receptor (ERR) signaling pathway from Tox21 library (AID 1224848). Further: nearly all actives have a fitted effect of over 50% in size. Further: potency means the concentration at half of the fitted maximal effect. The method in brief: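 Antagonist-mode screen of the Tox21 10K library in an NTP-provided ERR reporter cell line; 18 h compound exposure at 37 C, luminescence measured with ONE-Glo.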
Assay [5] in a line: qHTS assay to identify small molecule agonists of the estrogen related receptor (ERR) signaling pathway from Tox21 library (AID 1224849; calls by dose curve; further: nearly all actives have a fitted effect of over 15% in size). The conditions noted are these: ERR reporter cell line, ONE-Glo luciferase, 18 h. The method in brief: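 ERR reporter cell line (NTP) seeded, rested 6 h at 37 C/5% CO2, then pinned with Tox21 compounds in DMSO. After 18 h at 37 C, ONE-Glo luciferase luminescence was read following 30 min at room temperature.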

The nature of assay [6]: qHTS RealTime-Glo MT Cell Viability Assay in HepG2 cells - 24 hour (AID 1224867). Further: nearly all actives have a fitted effect of over 50% in size. Further: potency means the concentration at half of the fitted maximal effect. The method in brief:
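Cell number in HepG2 cultures estimated from NanoLuc luminescence generated by metabolic reduction of a prosubstrate by living cells. The homogeneous, nonlytic format allowed repeated reads at 0, 8, 16, 24, 32 and 40 h of compound exposure.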

The nature of assay [7]: qHTS RealTime-Glo MT Cell Viability Assay in HEK293 cells - 32 hour (AID 1224868). Further: nearly all actives have a fitted effect of over 50% in size. Further: potency means the concentration at half of the fitted maximal effect. In a few lines:
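Homogeneous bioluminescent viability format in HEK293 cells (600 cells/well). Following 5 h at 37 C/5% CO2, 23 nL compound was pintooled; the signal was measured repeatedly during 40 h incubation.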

Assay [8] can be described thus: A CellTox Green Cytotoxicity Assay to monitor cytotoxicity in HEK293 cells - 0 hour (AID 1224869). Further: nearly all actives have a fitted effect of over 50% in size. Further: potency means the concentration at half of the fitted maximal effect. In a few lines:
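HEK293 cells premixed with CellTox Green dye were seeded at 600 cells/well and left 5 h at 37 C/5% CO2 before pin transfer of 23 nL compound in DMSO. Fluorescence from dye bound to dead-cell DNA was read during 40 h treatment.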

Assay [9] in a line: qHTS RealTime-Glo MT Cell Viability Assay in HepG2 cells - 40 hour (AID 1224870). Further: nearly all actives have a fitted effect of over 50% in size. Further: potency means the concentration at half of the fitted maximal effect. In a few lines:
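Real-time viability: cells seeded at 600 per well together with NanoLuc and cell-permeant prosubstrate, compounds added after 5 h incubation. Luminescence tracked at 0, 8, 16, 24, 32 and 40 h of exposure.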

The nature of assay [10]: qHTS assay to identify small molecule agonists of the hypoxia (HIF-1) signaling pathway (AID 1224846; active means well fitted activation curve with a large enough effect in the signal ratio in the repeat runs, not every such curve was filed as active; the % refers to the signal ratio; further: potency means the concentration at half of the fitted maximal effect). In a few lines: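 HRE-bla ME-180 cells (beta-lactamase reporter under hypoxia response element) were plated at 2,000 cells/well in medium with 0.5% dialyzed FBS, rested 5 hrs, then given compounds in DMSO for 17 hrs at 37C, 5% CO2. Reporter induction was read with CCF4-AM FRET substrate.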

Structures are written as SMILES. Where “and” joins values, the source holds several entries; their conditions need not be identical. Identical values can stand only once. Inconclusive results are not listed. Some compounds were tested as several samples or in several runs, with calls that do not always agree. Calls of active or inactive are those of the source. Unless noted, the call rests on the fitted dose curve; in most records, active means well fitted curve in the direction sought with a large enough effect in the repeat runs; inconclusive means weak or mixed curves; inactive means no such curve, though single readings can be large; an effect the other way counts as inactive or inconclusive.

18 molecules from PubChem BioAssay (Tox21) can be followed below.
On the % scale 0 is the no-effect control and ±100 the full control effect.

For the molecule `COc1ccc2c(c1)c(CC(=O)OC/C=C(\C)CC/C=C(\C)CCC=C(C)C)c(C)n2C(=O)c1ccc(Cl)cc1`, the Potency result in [1], in [2], in assay [3], in assay [4], in [6] and in [7] was “inactive” throughout. Also, the Potency entry in [8] and in assay [9] was “inactive” throughout. The activity change, positive = activation in assay [5] (at 42.5 µM (top of the series)) is -0.248% (inactive).
Turning to `COc1cccc2c1C(=O)c1c(O)c3c(c(O)c1C2=O)C[C@@](O)(C(C)=O)C[C@@H]3O[C@H]1C[C@H](N)[C@H](O)[C@H](C)O1`, the Potency in assay [1] is 553 nM (active) and inactive; in assay [2], 39.1 nM (active); in [6] it was 24.7 µM (active); in [8], 43.9 µM (active). The Potency result in [3] and in [4] was “inactive” in each case. Further, the activity change, positive = activation in [5] (at 42.5 µM (top of the series)) is -0.62% (inactive); in [5] (at 92.4 µM (top of the series)) it was -74.3% (inactive).
Take `CCOC(=O)NNc1ccc(N(CC)CC(C)O)nn1` (stereo not drawn): the Potency entry in assay [1], in assay [10], in [3], in assay [4], in assay [6] and in assay [7] was “inactive” throughout. Moreover, the Potency entry in assay [8] and in assay [9] was “inactive” in each case. In [5] (at 42.5 µM (top of the series)), the activity change, positive = activation was 0.457% (inactive).
On to `CCN(CC)c1ccc2c(-c3ccc(S(=O)(=O)O)cc3S(=O)(=O)[O-])c3ccc(=[N+](CC)CC)cc-3oc2c1`, for which the Potency result in [1], in [10], in assay [6], in [7], in assay [8] and in assay [9] was “inactive” each time. Moreover, the values for the Potency in [3] and in assay [4] were 20.7 µM (active) and 35.5 µM (active), respectively. Also, in assay [5] (at 92.4 µM (top of the series)), the activity change, positive = activation is -38.9% (inactive).
As to `CCCCCCCCCCCCCC[N+](C)(C)Cc1ccccc1`, the Potency result in [1] was “inactive and 17.8 mM (active)”; in assay [3] it was 25.7 µM (active) and 49.2 µM (active); in assay [4] it was 9.84 µM (active) and 10.6 µM (active) and 11.2 mM (active); in [6], 44.3 µM (active) and 10.7 µM (active) and 17.8 mM (active); in assay [7], 3.52 µM (active) and 3.01 µM (active) and 2.82 mM (active); in assay [9], 22.2 µM (active) and 9.52 µM (active) and 15.8 mM (active). Also, the Potency result in assay [2] and in assay [8] was “inactive” in each case. Moreover, the activity change, positive = activation in [5] (at 42.5 µM (top of the series)) is -57.9% (inactive); in assay [5] (at 92.4 µM (top of the series)), -69.7% (inactive); in assay [5] (at 46.2 mM (top of the series)), -75.1% (inactive).
With `C#CC1(O)CC[C@H]2[C@@H]3CCC4=CCCC[C@@H]4[C@H]3CC[C@@]21C` (stereo partly drawn), the Potency in [1] was 21.9 µM (active) and 15.1 µM (active); in assay [3], 89.8 µM (active); in assay [4], 61.1 µM (active) and 26.6 µM (active); in assay [6] it was 21.3 µM (active); in assay [9] it was 49 µM (active) and 23.9 µM (active). Besides, the Potency entry in assay [2] and in assay [8] was “inactive” throughout. Further, the activity change, positive = activation in [5] (at 42.5 µM (top of the series)) is -49.7% (inactive); in assay [5] (at 92.4 µM (top of the series)), -45.9% (inactive).
As to `O=S(=O)(O)c1ccccc1/C=C/c1ccc(-c2ccc(/C=C/c3ccccc3S(=O)(=O)O)cc2)cc1`, the Potency result in [1], in assay [3], in [4], in assay [6], in assay [7] and in assay [9] was “inactive” throughout. In addition, the Potency in assay [10] was 39.4 µM (active). Moreover, in [5] (at 92.4 µM (top of the series)), the activity change, positive = activation was 4.34% (inactive).
As for `CCCCCCCCCCCCCC[N+](C)(C)C`, the Potency is 42.2 µM (active) in assay [1]; 38.8 µM (active) and 50.4 µM (active) in [3]; 2.64 µM (active) and 4.32 µM (active) and 8.41 µM (active) in assay [4]; 11.9 µM (active) and 21.8 µM (active) and 23.9 µM (active) in assay [6]; 9.44 µM (active) and 12.3 µM (active) and 2.13 µM (active) in [7]; 7.5 µM (active) and 17.4 µM (active) and 23.9 µM (active) in [9]. Moreover, the Potency entry in [2] and in [8] was “inactive” in each case. Moreover, the activity change, positive = activation in [5] (at 42.5 µM (top of the series)) is -50% (inactive); in assay [5] (at 92.4 µM (top of the series)), -78.5% (inactive) and -74.4% (inactive).
With `OCCN1CCN(CCCN2c3ccccc3Sc3ccc(C(F)(F)F)cc32)CC1`, the Potency in [1] is 19 µM (active); in assay [6], 26.8 µM (active); in assay [7], 23.9 µM (active). Further, the Potency entry in assay [2] and in assay [8] was “inactive” throughout. In [5] (at 42.5 µM (top of the series)), the activity change, positive = activation was -32% (inactive).
For the molecule `CCN(CC)C(=O)c1cc(S(=O)(=O)Cc2ccccc2)c(N2CCC(c3ccccc3)CC2)cc1N(CC)CCN(C)C`, the Potency in assay [1] is 10.8 µM (active); in [3] it was 31.5 µM (active); in [4] it was 21.4 µM (active); in assay [6], 17.2 µM (active); in assay [7], 8.61 µM (active); in [9] it was 13.6 µM (active). The Potency result in assay [10] and in assay [8] was “inactive” throughout. Besides, the activity change, positive = activation in assay [5] (at 42.5 µM (top of the series)) is -79.2% (inactive).
Consider `CCCCCCCCCCCCCCCC[N+](C)(C)CC`, for which the Potency result in [1], in assay [2] and in [8] was “inactive” each time. Moreover, the Potency in [3] is 101 µM (active) and 49.2 µM (active); in assay [4], 17.3 µM (active) and 10.6 µM (active); in assay [6], 24.6 µM (active) and 23.9 µM (active); in assay [7] it was 4.91 µM (active) and 4.77 µM (active); in [9], 19.6 µM (active) and 19 µM (active). The activity change, positive = activation was -55.4% (inactive) in assay [5] (at 42.5 µM (top of the series)) and -72.7% (inactive) in [5] (at 92.4 µM (top of the series)).
In the case of `Nc1ccc(C(=O)O)c(O)c1`, the Potency result in assay [1], in assay [2], in [3], in assay [6] and in assay [9] was “inactive” throughout. For the same molecule, the activity change, positive = activation in [5] (at 42.5 µM (top of the series)) is -27.4% (inactive).
As to `C=C(C)C(=O)OCCCCCCCCCC`, the Potency result in [1], in assay [10], in [3], in assay [4], in [6] and in [7] was “inactive” in each case. Besides, the Potency result in assay [8] and in assay [9] was “inactive” throughout. Also, the activity change, positive = activation in assay [5] (at 92.4 µM (top of the series)) was 2.01% (inactive).
As for `O=C(O)[C@H](O)[C@@H](O)[C@H](O[C@@H]1O[C@H](CO)[C@H](O)[C@H](O)[C@H]1O)[C@H](O)CO`, the Potency result in [1], in assay [2], in assay [3], in [6] and in assay [7] was “inactive” each time.
As for `O=C(O)c1cc(O)c2ccccc2c1O`, the Potency in [1] is 11 µM (active); in assay [3], 50.5 µM (active); in assay [4] it was 61.1 µM (active); in [6], 19.5 µM (active); in [9] it was 21.9 µM (active). Also, the activity change, positive = activation in [5] (at 92.4 µM (top of the series)) is -58.1% (inactive). Besides, the Potency entry in assay [8] is “inactive”.
In the case of `CCOC(=O)Cn1cccc1-c1nc(-c2ccc(OC)cc2)c(-c2ccc(OC)cc2)s1`, the Potency entry in assay [1], in assay [3], in [7] and in assay [8] was “inactive” in each case.
Regarding `CCCCCCCCCCCCOC(=O)c1ccc(O)cc1`, the Potency result in [1], in [10] and in assay [6] was “inactive” each time.
For `O=C(/C=C/c1ccc(O)c(O)c1)O[C@@H](C(=O)O)[C@@H](OC(=O)/C=C/c1ccc(O)c(O)c1)C(=O)O`, the Potency entry in assay [1], in [10], in assay [3], in assay [6], in assay [7] and in assay [8] was “inactive” each time.
